According to article PMC12136788:
Over roughly 24,000 sequences, “enrichment r” has its median near 0.99; the highest 2% begin near 3.7. The sample as a whole holds a higher share of the highest values than the screen did.

T1: UNK ZnF1-3 (human, UniProt Q9C0B0 31-174)
T1 sequence: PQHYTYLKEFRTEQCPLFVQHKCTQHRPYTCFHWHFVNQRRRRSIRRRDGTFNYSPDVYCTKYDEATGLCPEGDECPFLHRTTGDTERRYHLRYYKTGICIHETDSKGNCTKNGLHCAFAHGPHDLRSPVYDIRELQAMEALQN

B1: chr7:40134317:40134318:+_ENSG00000065883_ENST00000340829|hu_mus|FALSE|FALSE (ssRNA)
RNA: GGGAGUUCUACAGUCCGACGAUCGGAAGGGUCAUUGCUGUUUGUGAGGACUGUGAUAGGACCAUGGCUAUAUUCAAAUCUAUGGUCCUUGUCUCCACUAAACAACAUGGGACCAGCAUUGAGGUAAAUGUCUCCAUAUCCAGCCAACAGAGGAUUGAGCAUCA
B2: chr11:61557309:61557310:-_ENSG00000134825_ENST00000537328|hu_mus|FALSE|FALSE (ssRNA)
RNA: GGGAGUUCUACAGUCCGACGAUCGAUGCCAACCCAGAGCAGGAGGAAGAGGACUCCAAAGCCCAUGAAGAGUGAGGCCACCAAGGAGAUGAGGAGCUCUUUGUAAAUAUCGCGUGUGUACUUGGUAGAGGUGACCUCGUAAACCAACAGAGGAUUGAGCAUCA
B3: chr17:60744165:60744166:+_ENSG00000011028_ENST00000303375|hu_mus|FALSE|FALSE (ssRNA)
RNA: GGGAGUUCUACAGUCCGACGAUCGUUGAGGUACUUGAGGGGUGAGUUGUCUGACCACUGCCAGCCUCCACUGGUAUCCAGGUCAUUAAGGCCAAUCCAUAGCGUGGAGCUGUAGCCCGUGAGGAGCCCGUUGAUGUAGGUCUGCAACAGAGGAUUGAGCAUCA
B4: chr4:25749455:25749456:-_ENSG00000091490_ENST00000264868|hu_hu|hu_hu_hu_mus_False|48_68 (ssRNA)
RNA: GGGAGUUCUACAGUCCGACGAUCGCACUAUGACCUCUAGAAAAAUCCACAGGGGGAAAAAAUGUAAACCAAUUUACAAUGUUAUCGCCCUCCCUGCGUGUGGAGUGUUUGUCUCAAGGCUCCUUCUAGCUGCUGGAUUUGGGACAACAGAGGAUUGAGCAUCA
B5: chr17:25064881:25064882:-_ENSMUSG00000024163_ENSMUST00000117509|mus_mus|FALSE|FALSE (ssRNA)
RNA: GGGAGUUCUACAGUCCGACGAUCAUAAUGUUCUACCUGGAUCUGGAGUUCUUUCUUCUCUUGUUCCAAGGCAUCUUCAAAUUCGAUGAAUUUCUCCUCGGCCUGUUUGCGCAGCGCCUUCUCGCGCUCGUAUUGCGUGAGCAGCAACAGAGGAUUGAGCAUCA
B6: chr3:51263940:51263941:+_ENSMUSG00000063273_ENSMUST00000029303|mus_hu|FALSE|FALSE (ssRNA)
RNA: GGGAGUUCUACAGUCCGACGAUCGUAAAAUGGAUGCUGUCGAAGUACAUCUUCUAGUUUUAAUAAGUCCACAUAUGAUCUAAGGGUAAUCUUCCUCAUACAGUAUGUAUGAAAGUCAAACUGGUCAUCAGUGAUUUCUAUAAACAACAGAGGAUUGAGCAUCA
B7: 136207635_136207755_6660_3pUTR_ENSMUSG00000028664_ENSMUST00000105845|mouse|control|control (ssRNA)
RNA: GGGAGUUCUACAGUCCGACGAUCGUAUAAGUGUUCUCUGCUACUCUUGUGUCUGCUCAGAAGCAGUGGGUCUAGCACUAAGGAUGUCACUAUUGACCAUAACUUCUUUCCUAGAGAUAAGGUCUUAUGUGGCCCAGGCUGGCUCAACAGAGGAUUGAGCAUCA
B8: chr6:114281168:114281169:-_ENSG00000196591_ENST00000368632|hu_hu|hu_hu_hu_mus_True|8_108 (ssRNA)
RNA: GGGAGUUCUACAGUCCGACGAUCUUCCAUUUUUCUGUAUAAACCAUAAUUUAGCAGCAAGUUAUGAGUCAUCCGGAUUCUAUGAGGCUUCAUGGGAUGACCCUGGCCAUAAUAAUAAUUGCCAAUAUCACAGAUUCAGUAGUACAACAGAGGAUUGAGCAUCA
B9: chr11:60965389:60965390:-_ENSMUSG00000042506_ENSMUST00000041683|mus_hu|FALSE|FALSE (ssRNA)
RNA: GGGAGUUCUACAGUCCGACGAUCCAGCUCCUCAAAAUGGAAGGGGAAAGGAAGAGUAAACAUCUUGGUAAAUAAAGUCUCCAACCACAGCACAGUCAUUGGAAUUUUUUUCUUCAUUUUUAUUUUCAAACUUACAGUAAACAACAACAGAGGAUUGAGCAUCA
B10: chr5:180275300:180275301:-_ENSG00000196670_ENST00000512132|hu_mus|motif|central (ssRNA)
RNA: GGGAGUUCUACAGUCCGACGAUCAGUUGUGAUCUUCCUACCACAAACCAUUACUGUUAAGUCUAUAAUUCAUGACCCACGGAUAAACUGAUAUUCCCUGAAACCAUCCUCUCCCUGAAUUUGCCUGUUGGAGGCCCUUCUUGGCAACAGAGGAUUGAGCAUCA
B11: 61064472_61067304_1030_3pUTR_ENSG00000119541_ENST00000238497|human|control|control (ssRNA)
RNA: GGGAGUUCUACAGUCCGACGAUCUUCGUUUCUCAAAUCUUCGCCUAAUGGCAGAAUCCAGAACCCAGGGUAUAUUUGUAGCUCCCAGAACCAAAAUUCCAUCAUUGUCUACACCAACCCCUUGCAUUUGCACUAGGAACUCCGCAACAGAGGAUUGAGCAUCA
B12: 14087313_14087433_2671_3pUTR_ENSG00000147862_ENST00000380959|human|control|control (ssRNA)
RNA: GGGAGUUCUACAGUCCGACGAUCGGGAAAAUAAAUUCGUUCAAAAUUAUUUUAAAUUCUUUUUAAUCCCCUCAAUUUAGAGUCCAAGGGCUGAAGGACUUAUAAUCAUGAUUCCCCUUUAGAUAUAAAUUUAUAAAUUGCACUCAACAGAGGAUUGAGCAUCA
B13: chr10:114190419:114190420:-_ENSG00000023041_ENST00000369405|hu_hu|FALSE|FALSE (ssRNA)
RNA: GGGAGUUCUACAGUCCGACGAUCGGGCAGGAAUUCAAAGGCAUAUGCAGAAUGGCUUCUCCAUUUCAAAAUGGUAAUAAAAAUAUUUAAAUCAUGGCACUAGGGCACCUUUGAGGAAAAGAACAUCUUAACCAGAGUAGGCUCCAACAGAGGAUUGAGCAUCA
B14: chr20:33097842:33097843:+_ENSG00000078747_ENST00000374864|hu_hu|motif|central (ssRNA)
RNA: GGGAGUUCUACAGUCCGACGAUCAAAAAUAUUAAAUAGCCAAGCCCUAUAGAACUAGGGCCAGGGCUACUUCAAAUAUAACGGUUCUGUAUUUUAAAAAUAUAGGGCAGAAAGCCUUUUGGGUGAUAUUUAUAUAUUUUCACACAACAGAGGAUUGAGCAUCA
B15: chr1:53517203:53517204:+_ENSG00000116171_ENST00000408941|hu_mus|FALSE|FALSE (ssRNA)
RNA: GGGAGUUCUACAGUCCGACGAUCUCAGGAAGAGCUGUUUUAAUUUUCUUUUUAAAUCUUCCAAAAGCAUAUUUUUAUCCCAAACCUAAAUUAUAACAAAUAGCAUUAGAAUUAGAAAAACUUGGAAGAAAGAUAAAUGCAGACCAACAGAGGAUUGAGCAUCA
B16: chr6:38652254:38652255:-_ENSG00000124767_ENST00000373365|hu_hu|hu_hu_hu_mus_False|1_78 (ssRNA)
RNA: GGGAGUUCUACAGUCCGACGAUCCGAGAACUUCAUAGCAGGGAAGUCAAGCUUCUGGAUUAGCGUCAGUCCAAGAACCCUCGUAUAAAAAUCCAGGGACUUCUUAGGAUCCUUAAUUCUUAGCAUCGUUUGCUGCAAUAGAAACAACAGAGGAUUGAGCAUCA
B17: chr2:55200753:55200754:-_ENSG00000115310_ENST00000317610|hu_hu|motif|central (ssRNA)
RNA: GGGAGUUCUACAGUCCGACGAUCUUGGAUUUUAGCCAUAGCAUCUUUAACAUUCUUAUUUGCAAGUCCUAGAUAAUGAUCGGUCUGUGCCUGAUGCCGUUCAUAAAUAACAGGAACACUGAAGAGUGAAAUGAGAGCCAAAAUCAACAGAGGAUUGAGCAUCA
B18: chr15:81824118:81824119:-_ENSMUSG00000022472_ENSMUST00000152227|mus_mus|motif|central (ssRNA)
RNA: GGGAGUUCUACAGUCCGACGAUCGAAGGGAACCUUAAGGUCCCUCUGGAAUCUGGAGUCUAGAUCAUAGACUUCGGGGCGGUUGCUGCCCAUGAAAUCCUAGCAGCAUAUCAUUAAGAAAACGCCCACUCACACCCCAACCACCAACAGAGGAUUGAGCAUCA
B19: chr17:73267850:73267851:+_ENSMUSG00000024063_ENSMUST00000024857|mus_mus|FALSE|FALSE (ssRNA)
RNA: GGGAGUUCUACAGUCCGACGAUCGAAAUAUACAGACAUGAAGUCCUAGGGGAGGCUGACCCACGCCCUUGUGAUUAAGAAAAACAAAACAAAACAAAACAAACAAACAAACAAAAAAAAACCAGUCACUGAGUCCUGAAUGAGCAACAGAGGAUUGAGCAUCA
B20: chr1:135034296:135034297:+_ENSMUSG00000046062_ENSMUST00000052529|mus_hu|FALSE|FALSE (ssRNA)
RNA: GGGAGUUCUACAGUCCGACGAUCUAGCCUAACAUAGACAGGCCAAAUCAUUGAAAUAAAAAAAAUAUAGAAAAACAUAAAAGCCCAUUAACUUCUGAAUUUUGGGAAAGAAACAAGAAAGAGCCCAAAGUUUUCAGAUAGGCACAACAGAGGAUUGAGCAUCA
B21: chr10:114798999:114799000:-_ENSMUSG00000069520_ENSMUST00000092170|mus_mus|motif|central (ssRNA)
RNA: GGGAGUUCUACAGUCCGACGAUCUCAUCUUUAUAUACCUUUUGCACGUAGUGUCGUCACUAUCUGUCAUGGAAAAUAGAGCGGCGAGCACAUCUUCCACCAACCGAACGACAAAAUAGAAUCGUAAAUCCAAAACGUCUAGUCCAACAGAGGAUUGAGCAUCA
B22: chr1:225977196:225977197:+_ENSG00000143742_ENST00000304786|hu_mus|FALSE|FALSE (ssRNA)
RNA: GGGAGUUCUACAGUCCGACGAUCAUUCCGUUUCCAAAAAUAAAGGUUUUCUAACUGGAAACCCCGACAUUCCUACUCUCUAAAGCAAACUUUAGGACGCAGGCUGGUCUCUCGGCUUUGACAGCUCCAUUACGUAAGUAUAUCCAACAGAGGAUUGAGCAUCA

target: T1, UNK ZnF1-3; assay: nsRBNS (natural sequence RNA bind-n-seq); RBNS binding buffer (assumed for nsRBNS): 25 mM Tris pH 7.5, 150 mM KCl, 3 mM MgCl2, 0.01% Triton X-100, 500 ug/ml BSA, 20 U/ml SUPERase-In, 4 C; UNK is unkempt and MSI1 is Musashi-1; names of the RNAs are library labels; protein concentration not given here; high values mean tight binding

| Binder | binding signal [enrichment R] |
| --- | --- |
| B1 | 0.887 |
| B2 | 2.5 |
| B3 | 1.03 |
| B4 | 1.03 |
| B5 | 0.355 |
| B6 | 0.873 |
| B7 | 0.733 |
| B8 | 1.03 |
| B9 | 2 |
| B10 | 0.806 |
| B11 | 1.29 |
| B12 | 4.87 |
| B13 | 4.18 |
| B14 | 0.982 |
| B15 | 1.47 |
| B16 | 1.08 |
| B17 | 1.53 |
| B18 | 1.07 |
| B19 | 4.8 |
| B20 | 11.8 |
| B21 | 0.824 |
| B22 | 0.892 |
